# An excerpt weighted towards active compounds, which were near 9.5% of everything screened.
# ALDH1A1 inh: blocks purified human ALDH1A1 activity; P00352; Purified ALDH1A1, NADH fluorescence, propionaldehyde substrate; Potency, µM (top dose mostly 75.3 µM), inactives show at the highest dose activity, negative = inhibition, actives largely listed as inhibitors; hit rate 7.3% among 220,000; AID 1030; active = well fitted inhibition curve with a large enough effect, not every such curve was filed as active; inconclusive = small, poorly fitted or top-dose-only effect, or another doubt; inactive = no such curve, though single readings can be large or run the other way;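 also: plate controls were no enzyme wells and a reference inhibitor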
# NPSR antag: blocks cAMP signaling of the human neuropeptide S receptor | Potency, µM (top dose mostly 38.3 µM), for inactives: at the top dose activity change, negative = inhibition, most hits filed as inhibitors | hit rate 1% among 220,000 | CHO-NPSR cells, cAMP TR-FRET, antagonist mode | Q6W5P4; also: nearly all actives have a fitted effect of over 50% in size
# Tau fluor cs: counter-screen for tau fibril formation inhibitors; tau K18 P301L Alexa594 fluorescence, heparin fibrillization; Potency, µM (top dose mostly 57.7 µM), without a hit: at the top dose activity change, negative = decrease; hit rate 0.93% among 280,000; AID 1463; also: nearly all actives have a fitted effect of over 55% in size
#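 Human K18 P301L tau (15 uM unlabeled plus 0.24 uM Alexa 594-labeled, final) in 100 mM sodium acetate pH 7 was mixed with compound and 20 uM heparin and incubated 6 hr at 37 C.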
# Tau FP inhib: blocks human tau fibril formation measured by polarization; P10636; K18 P301L tau heparin fibrillization, Alexa594 FP, 6 h; Potency, µM (titrated, usually from 57.7 µM), for the others: at the top dose activity, negative = inhibition, most hits filed as inhibitors; hit rate 0.39% among 280,000; also: nearly all actives have a fitted effect of over 55% in size
# Target sequence (P10636 561-689 P618L limits assumed): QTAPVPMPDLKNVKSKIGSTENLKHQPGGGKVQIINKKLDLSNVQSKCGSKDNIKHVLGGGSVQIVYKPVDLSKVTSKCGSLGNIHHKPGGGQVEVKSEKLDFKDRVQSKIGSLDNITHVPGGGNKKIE
#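 Read-out: fluorescence polarization of Alexa 594-labeled tau (0.24 uM), 555 nm excitation, 632 nm emission. Mixtures held 15 uM unlabeled K18 P301L, compound and 20 uM heparin, pH 7 acetate buffer, incubated 6 hr at 37 C.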
# HPGD block: blocks human HPGD enzyme activity. purified HPGD, NADH fluorescence kinetic, PGE2 substrate. hit rate 4.3% among 150,000. AID 894. Potency, µM, for inactives: top-dose activity change, negative = inhibition, hits mostly inhibitors; active = well fitted inhibition curve with a large enough effect, not every such curve was filed as active; inconclusive = small, poorly fitted or top-dose-only effect, or another doubt; inactive = no such curve, though single readings can be large or run the other way
# Target sequence (P15428 whole entry, looked up): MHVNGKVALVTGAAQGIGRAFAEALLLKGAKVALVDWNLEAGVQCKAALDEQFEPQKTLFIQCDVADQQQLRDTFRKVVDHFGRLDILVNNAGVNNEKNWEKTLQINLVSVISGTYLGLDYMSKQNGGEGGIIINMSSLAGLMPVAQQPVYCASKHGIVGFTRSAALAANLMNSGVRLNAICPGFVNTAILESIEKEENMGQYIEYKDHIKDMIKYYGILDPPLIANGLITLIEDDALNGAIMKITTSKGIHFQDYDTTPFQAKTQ
#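 NADH formation kinetics: reaction with 30 uM PGE2 and 1 mM NAD+ (final), 20 nM enzyme, Tris-HCl pH 8 with Tween 20, after 15 min compound preincubation at room temperature. Fluorescence change, last versus first of five reads.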
# Tau ThT inhib: blocks human tau fibril formation measured by thioflavin T. AID 1460. P10636. hit rate 2.1% among 270,000. recombinant tau K18 P301L, heparin-induced fibrillization, ThT fluorescence. Potency, µM (top dose mostly 57.4 µM), inactives show at the highest dose activity, negative = inhibition, usual class: inhibitors; also: nearly all actives have a fitted effect of over 55% in size
#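 Fibril formation assay: tau K18 P301L at 15 uM with trace Alexa 594 label, heparin inducer 20 uM, pH 7 sodium acetate buffer, 37 C for 6 hr; endpoint ThT signal.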
# * marks the source's active call; other numbers are inactive results; ? = inconclusive; . = no result shown; [ ] = another dose, or the depositor's remark. Unless noted, calls follow the shape of the dose curve; as a rule, active = well fitted curve in the direction sought with a large enough effect; inconclusive = small, poorly fitted or top-dose-only effect, or another doubt; inactive = no such curve, though single readings can be large; an effect the other way counts as inactive or inconclusive. Unless noted, % is scaled to controls: 0 for no effect and ±100 for the full control effect; potency is read from the fitted curve at half-maximal effect.
SMILES,ALDH1A1 inh,NPSR antag,Tau fluor cs,Tau FP inhib,HPGD block,Tau ThT inhib
CCCCN(C)Cc1c(C(=O)N2CCc3ccccc3C2)nc2ccc(Cl)cn12,?,35%,-8%,-1%,.,-9%
Cc1cccc(NC(=O)c2ccc(-c3ccccc3[N+](=O)[O-])o2)c1,2.2µM*,36%,1%,-7%,.,5%
CC(C)(C)c1ccc(C(=O)NC(=S)Nc2nc3c(s2)CCCC3)cc1,-9%,-19%,-11%,-2%,-13%,?
O=C(N/N=C/c1cccc(O)c1)c1ccc(COc2ccc3c(c2)CCC3)o1,-10%,?,?,?,-16%,?
CC1CCN(c2cc(C#N)c(C#N)cc2[N+](=O)[O-])CC1,6%,-5%[46.1 µM],2%,4%,-7%,0%
O=C1C(Cl)=C(Nc2ccc(S(=O)(=O)Nc3ccccn3)cc2)C(=O)c2ccccc21,0.63µM*,.,.,.,2.8µM*,.
Cc1c(N2C(=O)/C(=C\c3ccccc3O)SC2=S)c(=O)n(-c2ccccc2)n1C,.,?,-26%,?,.,32µM*
CCN1C(=O)/C(=C\N2CCCCCC2)SC1=S,?,14%[46.1 µM],-9%,4%,.,-4%
CC1=C(C#N)c2nc(N)c(C#N)c(C)c2/C1=C\c1ccc(-c2ccccc2C(=O)O)o1,?,-8%,?,?,.,8.9µM*
O=c1[nH]n(-c2ccc(F)cc2)c2ncccc12,7%,-12%[46.1 µM],-2%,-5%,18µM*,-17%
Cc1ccc(S(=O)(=O)NC(CN2CCOCC2)=NCCNS(=O)(=O)c2ccccc2)cc1,2.5µM*,-13%[46.1 µM],-8%,4%,-13%,-9%
CCOC(=O)CNCCC(=O)c1ccc(Br)cc1,0.28µM*,13%,2%,?,?,?
CO[C@@H]1COC(=O)C/C=C\[C@@H](C)COC(=O)[C@H](COCc2ccccc2)NC(=O)C/C=C\[C@H]1C,-10%[13.5 µM],.,-15%[11.6 µM],-3%[11.6 µM],.,-11%[11.5 µM]
COc1ccc(-c2csc(Nc3ccc(C)cn3)n2)cc1,24µM*,-12%,-4%,-3%[2.34 µM],.,-6%
O=C(NCc1ccccc1)C1=C[C@@H](C2CC2)C[C@@H](OCc2ccc(CO)cc2)O1,11µM*,32%,-7%,5%,.,-4%
CCOC(=O)c1c(C)oc(/N=C/c2ccccc2O)c1C#N,-9%,-21%[46.1 µM],0%,5%,-4%,-7%
CCOc1cc(/C=N/N=C(\N)c2nonc2N)cc(Br)c1OCc1cccc2ccccc12,8%,-6%[46.1 µM],-29%,?,-6%,-16%
CCC(=O)NC(=S)NNC(=O)COc1ccc(Br)cc1,24µM*,-16%,1%,-5%,.,-14%
O=C(NC(=S)Nc1ccc(N2CCCCC2)c(Cl)c1)c1ccc2c(c1)OCCO2,10µM*,?,?,4%,?,?
COc1ccccc1C(=O)C1CCCN(C(=O)Nc2ccccc2F)C1 (stereo unspecified),10%,0%,-5%,0%,.,-10%
COc1ccc(-c2[nH]c(-c3ccc(Cl)cc3)nc2SCC(=O)NCC2CCCO2)cc1 (stereo unspecified),.,.,13µM*[quencher],9%,.,?
Oc1c(C=Nc2ccccc2)sc2ccccc12,?,6%,6%[2.34 µM],-8%[2.34 µM],.,-4%
CNc1nc(SC)n(C)c(=O)c1N=O,.,-26%,-12%,-5%,.,.
COC(=O)c1c(NC(=O)COc2ccccc2Cl)sc2c1CCC(C(C)(C)C)C2 (stereo unspecified),.,.,-8%,-22%,.,-6%
CS(=O)(=O)Nc1cccc(-c2nc(NCCN3CCOCC3)c3ccccc3n2)c1,-1%,.,-10%,-10%,-7%,-3%
O=[N+]([O-])c1cccc(C(=Nc2ccccc2)NO)c1,-14%,1%,-19%,6%,-13%,-9%
COc1ccc(-c2nnc(SCC(=O)N3CCCC(C)C3)o2)c(OC)c1 (stereo unspecified),?,-24%[7.67 µM],4%,1%,16µM*,3%
O=C(COC(=O)/C=C/c1ccccc1)NCC1CCCO1 (stereo unspecified),-1%,2%,-3%,10%,.,-6%
Cc1cc(C)nc(/N=C2\NC(=O)CC(C(=O)O)N2c2ccc(Oc3ccccc3)cc2)n1 (stereo unspecified),-5%,-9%[46.1 µM],2%,-5%,13µM*,-18%
